For one sequence, binding signal results are on record in article PMC7862700, “An all-to-all approach to the identification of sequence-specific readers for epigenetic DNA modifications on cytosine”.

Common to all, as to experiment: DAPPL (digital affinity profiling via proximity ligation, sequencing); 10 mM Tris-HCl pH 7.5, 50 mM NaCl, 1 mM DTT, 4% glycerol, room temperature, 30 min; GST-TFs on glutathione beads, 16-mer random dsDNA library, 0.1% formaldehyde crosslink after washing; high values mean tight binding
One assay has as its target T1, FEV (Homo sapiens, UniProt Q99581 1-238).
T1 sequence: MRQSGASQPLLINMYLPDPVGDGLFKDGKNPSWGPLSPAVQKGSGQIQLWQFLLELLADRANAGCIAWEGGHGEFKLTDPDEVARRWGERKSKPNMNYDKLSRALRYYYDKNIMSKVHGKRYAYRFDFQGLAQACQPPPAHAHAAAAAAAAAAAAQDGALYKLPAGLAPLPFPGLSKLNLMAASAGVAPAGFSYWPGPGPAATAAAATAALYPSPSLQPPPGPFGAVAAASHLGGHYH
Particulars: protein: recombinant; tags: N-terminal GST; dsDNA, one strand shown. The gist of the method: (§1)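 Human transcription factors carrying a GST fusion were produced in yeast, bound to glutathione beads, tagged with DNA barcodes and pooled together with a tag-only sample. Each pool was held with 200 nmole of a random double-stranded 16-mer DNA library in Tris/NaCl/DTT/glycerol buffer for 30 min at room temperature, then washed, crosslinked in 0.1% formaldehyde, proximity-ligated with BsaI/T4 ligase (1 h, 37 °C), PCR-amplified and sequenced on an Illumina NextSeq500. Binding signal is the read frequency of each hexamer for a given factor divided by its frequency in the tag-only sample.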

The next assay concerns the target ETV5 (Homo sapiens, UniProt P41161 1-510). Particulars: protein: recombinant; tags: N-terminal GST; dsDNA, one strand shown. The gist of the method:
as §1

Another assay addresses HSF1 (Homo sapiens, UniProt Q00613 1-529). Particulars: protein: recombinant; tags: N-terminal GST; chain copies: 3; dsDNA, one strand shown. The gist of the method:
as §1

Another assay concerns the target T2, SPIC (Homo sapiens, UniProt Q8N5J4 1-248).
T2 sequence: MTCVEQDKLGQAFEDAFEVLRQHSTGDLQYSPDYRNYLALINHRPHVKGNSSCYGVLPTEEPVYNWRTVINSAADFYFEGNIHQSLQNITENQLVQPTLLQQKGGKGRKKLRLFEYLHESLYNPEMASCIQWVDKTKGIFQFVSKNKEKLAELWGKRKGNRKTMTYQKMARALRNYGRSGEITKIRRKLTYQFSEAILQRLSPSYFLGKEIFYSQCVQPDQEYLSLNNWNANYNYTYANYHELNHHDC
The settings on record: protein: recombinant; tags: N-terminal GST; dsDNA, one strand shown. The gist of the method: as §1

The target in another assay is ELF4 (Homo sapiens, UniProt Q99607 1-663). The settings on record: protein: recombinant; tags: N-terminal GST; dsDNA, one strand shown. The gist of the method: as §1
ELF4, sequence (Q99607 whole entry): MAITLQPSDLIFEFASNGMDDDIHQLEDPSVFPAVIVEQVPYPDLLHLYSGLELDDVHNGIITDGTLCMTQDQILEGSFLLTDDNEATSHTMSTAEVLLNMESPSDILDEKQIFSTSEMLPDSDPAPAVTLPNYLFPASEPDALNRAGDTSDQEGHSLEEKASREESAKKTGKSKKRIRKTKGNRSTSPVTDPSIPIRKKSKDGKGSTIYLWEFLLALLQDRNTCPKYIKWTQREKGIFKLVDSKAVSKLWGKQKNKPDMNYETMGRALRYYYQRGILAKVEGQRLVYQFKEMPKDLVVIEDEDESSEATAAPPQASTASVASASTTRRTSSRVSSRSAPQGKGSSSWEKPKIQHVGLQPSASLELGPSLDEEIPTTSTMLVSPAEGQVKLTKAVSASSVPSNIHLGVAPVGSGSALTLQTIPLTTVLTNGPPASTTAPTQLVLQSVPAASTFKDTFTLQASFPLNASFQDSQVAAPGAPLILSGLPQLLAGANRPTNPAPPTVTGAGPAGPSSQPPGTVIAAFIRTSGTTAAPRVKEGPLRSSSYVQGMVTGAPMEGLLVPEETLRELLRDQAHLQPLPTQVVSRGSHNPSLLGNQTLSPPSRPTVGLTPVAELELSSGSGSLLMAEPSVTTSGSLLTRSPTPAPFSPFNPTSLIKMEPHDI
The next assay deals with T3, ELK4 (Homo sapiens, UniProt P28324-2 1-405).
T3 sequence: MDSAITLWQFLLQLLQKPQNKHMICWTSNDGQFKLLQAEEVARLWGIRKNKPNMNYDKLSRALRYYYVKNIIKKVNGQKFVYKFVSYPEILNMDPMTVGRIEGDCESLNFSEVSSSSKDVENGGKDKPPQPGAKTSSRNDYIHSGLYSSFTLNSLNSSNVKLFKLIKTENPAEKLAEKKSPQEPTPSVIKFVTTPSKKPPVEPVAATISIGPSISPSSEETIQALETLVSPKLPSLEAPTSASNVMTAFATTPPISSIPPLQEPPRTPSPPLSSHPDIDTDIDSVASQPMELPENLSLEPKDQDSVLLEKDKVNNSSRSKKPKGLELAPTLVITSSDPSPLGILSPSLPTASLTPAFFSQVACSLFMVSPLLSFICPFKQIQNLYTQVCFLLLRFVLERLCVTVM
Particulars: protein: recombinant; tags: N-terminal GST; dsDNA, one strand shown. The gist of the method:
as §1

A further assay has as its target T4, ETV2 (Homo sapiens, UniProt O00321 1-342).
T4 sequence: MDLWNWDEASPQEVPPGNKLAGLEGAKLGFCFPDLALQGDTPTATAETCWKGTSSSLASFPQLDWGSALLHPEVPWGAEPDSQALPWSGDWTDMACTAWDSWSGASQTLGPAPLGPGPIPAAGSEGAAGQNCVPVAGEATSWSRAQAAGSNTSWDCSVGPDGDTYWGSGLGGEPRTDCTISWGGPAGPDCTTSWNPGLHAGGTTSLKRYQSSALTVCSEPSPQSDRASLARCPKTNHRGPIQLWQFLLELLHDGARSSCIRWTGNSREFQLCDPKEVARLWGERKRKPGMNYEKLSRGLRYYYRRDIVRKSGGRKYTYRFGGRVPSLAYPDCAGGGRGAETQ
Particulars: protein: recombinant; tags: N-terminal GST; dsDNA, one strand shown. The gist of the method:
as §1

The target of the next assay is T5, ELF3 (Homo sapiens, UniProt P78545 1-371).
T5 sequence: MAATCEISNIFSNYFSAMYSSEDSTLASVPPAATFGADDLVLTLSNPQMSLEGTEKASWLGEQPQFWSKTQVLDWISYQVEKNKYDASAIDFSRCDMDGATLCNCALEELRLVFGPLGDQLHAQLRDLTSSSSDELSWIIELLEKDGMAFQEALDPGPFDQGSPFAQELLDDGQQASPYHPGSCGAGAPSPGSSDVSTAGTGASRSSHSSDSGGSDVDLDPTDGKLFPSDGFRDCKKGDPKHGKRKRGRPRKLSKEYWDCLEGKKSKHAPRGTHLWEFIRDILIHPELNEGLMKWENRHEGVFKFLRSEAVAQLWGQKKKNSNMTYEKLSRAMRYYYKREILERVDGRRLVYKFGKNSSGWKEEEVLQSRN
The settings on record: protein: recombinant; tags: N-terminal GST; dsDNA, one strand shown. The gist of the method: as §1

The next assay concerns the target CRX (Homo sapiens, UniProt O43186 1-299). The settings on record: protein: recombinant; tags: N-terminal GST; dsDNA, one strand shown. The gist of the method: as §1
For the next assay, the target named is ETV1 (Homo sapiens, UniProt P50549 1-477). The settings on record: protein: recombinant; tags: N-terminal GST; dsDNA, one strand shown. The gist of the method: as §1
ETV1, sequence (P50549 whole entry): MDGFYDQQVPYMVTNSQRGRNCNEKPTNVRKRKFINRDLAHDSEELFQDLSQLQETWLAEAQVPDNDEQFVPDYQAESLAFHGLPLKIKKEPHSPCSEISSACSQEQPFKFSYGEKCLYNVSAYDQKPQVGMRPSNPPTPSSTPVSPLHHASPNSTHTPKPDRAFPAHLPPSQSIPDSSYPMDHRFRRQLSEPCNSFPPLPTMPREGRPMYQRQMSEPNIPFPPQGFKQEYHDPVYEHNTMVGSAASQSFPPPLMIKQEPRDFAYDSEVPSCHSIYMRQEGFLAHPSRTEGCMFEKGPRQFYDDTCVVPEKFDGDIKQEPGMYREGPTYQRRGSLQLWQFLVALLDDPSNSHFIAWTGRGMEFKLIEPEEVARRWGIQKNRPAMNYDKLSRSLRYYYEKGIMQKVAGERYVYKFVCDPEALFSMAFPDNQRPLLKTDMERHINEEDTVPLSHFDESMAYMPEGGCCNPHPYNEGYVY
The target in a further assay is T6, ERF (Homo sapiens, UniProt P50548 1-548).
T6 sequence: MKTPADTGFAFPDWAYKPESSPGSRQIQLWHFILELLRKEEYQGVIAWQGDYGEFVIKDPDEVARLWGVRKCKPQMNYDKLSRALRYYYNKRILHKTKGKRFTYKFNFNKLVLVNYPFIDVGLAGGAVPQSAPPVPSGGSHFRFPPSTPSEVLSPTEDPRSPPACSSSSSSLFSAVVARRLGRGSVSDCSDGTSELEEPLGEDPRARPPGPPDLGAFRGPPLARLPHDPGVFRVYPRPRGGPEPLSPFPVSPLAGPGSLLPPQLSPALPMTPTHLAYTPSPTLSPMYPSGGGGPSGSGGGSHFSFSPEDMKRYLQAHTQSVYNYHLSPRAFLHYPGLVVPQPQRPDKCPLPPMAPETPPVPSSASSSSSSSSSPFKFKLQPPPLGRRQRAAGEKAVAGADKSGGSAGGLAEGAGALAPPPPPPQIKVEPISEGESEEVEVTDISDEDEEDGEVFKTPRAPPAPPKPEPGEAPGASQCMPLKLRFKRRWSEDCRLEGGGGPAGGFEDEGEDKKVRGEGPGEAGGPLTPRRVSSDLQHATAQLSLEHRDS
The settings on record: protein: recombinant; tags: N-terminal GST; dsDNA, one strand shown. The gist of the method: as §1

Another assay addresses T7, ETV3L (Homo sapiens, UniProt Q6ZN32 1-361).
T7 sequence: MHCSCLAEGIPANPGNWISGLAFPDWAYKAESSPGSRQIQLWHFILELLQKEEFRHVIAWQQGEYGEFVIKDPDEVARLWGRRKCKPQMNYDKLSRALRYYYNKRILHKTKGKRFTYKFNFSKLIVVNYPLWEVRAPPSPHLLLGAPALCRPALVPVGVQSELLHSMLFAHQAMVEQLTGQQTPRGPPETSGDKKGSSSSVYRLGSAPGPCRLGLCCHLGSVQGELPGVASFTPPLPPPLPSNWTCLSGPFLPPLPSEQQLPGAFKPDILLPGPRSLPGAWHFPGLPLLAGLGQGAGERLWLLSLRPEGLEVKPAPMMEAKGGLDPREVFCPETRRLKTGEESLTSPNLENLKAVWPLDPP
The settings on record: protein: recombinant; tags: N-terminal GST; dsDNA, one strand shown. The gist of the method:
as §1

The next assay deals with T8, ETS2 (Homo sapiens, UniProt P15036 1-469).
T8 sequence: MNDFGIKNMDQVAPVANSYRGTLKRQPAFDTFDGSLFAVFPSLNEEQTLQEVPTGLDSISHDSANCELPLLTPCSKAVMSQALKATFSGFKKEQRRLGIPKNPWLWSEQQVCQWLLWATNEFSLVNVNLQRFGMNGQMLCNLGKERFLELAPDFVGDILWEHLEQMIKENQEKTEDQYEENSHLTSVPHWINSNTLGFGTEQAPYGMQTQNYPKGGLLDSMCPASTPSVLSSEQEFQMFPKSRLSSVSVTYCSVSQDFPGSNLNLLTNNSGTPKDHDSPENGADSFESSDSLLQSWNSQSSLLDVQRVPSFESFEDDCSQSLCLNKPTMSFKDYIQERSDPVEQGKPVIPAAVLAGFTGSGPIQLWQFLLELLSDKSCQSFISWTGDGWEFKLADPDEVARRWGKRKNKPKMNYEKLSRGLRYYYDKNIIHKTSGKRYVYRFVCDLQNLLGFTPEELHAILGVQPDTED
Particulars: protein: recombinant; tags: N-terminal GST; dsDNA, one strand shown. The gist of the method: as §1

The next assay concerns the target T9, SPDEF (Homo sapiens, UniProt O95238 1-335).
T9 sequence: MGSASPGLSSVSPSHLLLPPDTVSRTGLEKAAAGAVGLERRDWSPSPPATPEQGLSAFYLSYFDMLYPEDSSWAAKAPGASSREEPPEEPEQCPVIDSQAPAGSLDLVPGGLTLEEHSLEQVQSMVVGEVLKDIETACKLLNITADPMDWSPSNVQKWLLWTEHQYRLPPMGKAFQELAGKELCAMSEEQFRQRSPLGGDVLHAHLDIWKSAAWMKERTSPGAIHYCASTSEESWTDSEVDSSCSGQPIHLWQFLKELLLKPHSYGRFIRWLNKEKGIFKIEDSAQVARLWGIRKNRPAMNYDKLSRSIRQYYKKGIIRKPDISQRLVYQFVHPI
Particulars: protein: recombinant; tags: N-terminal GST; dsDNA, one strand shown. The gist of the method:
as §1

For another assay, the target named is T10, ETV7 (Homo sapiens, UniProt Q9Y603 1-341).
T10 sequence: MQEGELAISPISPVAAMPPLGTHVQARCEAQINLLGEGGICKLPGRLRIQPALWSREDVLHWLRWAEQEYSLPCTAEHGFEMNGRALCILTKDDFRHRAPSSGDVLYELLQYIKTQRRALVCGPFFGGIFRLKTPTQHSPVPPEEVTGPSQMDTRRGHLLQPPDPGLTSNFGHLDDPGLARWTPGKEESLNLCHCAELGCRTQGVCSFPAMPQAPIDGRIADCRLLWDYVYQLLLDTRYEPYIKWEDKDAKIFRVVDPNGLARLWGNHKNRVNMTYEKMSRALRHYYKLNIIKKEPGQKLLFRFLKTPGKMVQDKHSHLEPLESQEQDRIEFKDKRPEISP
The settings on record: protein: recombinant; tags: N-terminal GST; dsDNA, one strand shown. The gist of the method: as §1

A further assay concerns the target T11, ELF5 (Homo sapiens, UniProt Q9UKW6-2 1-255).
T11 sequence: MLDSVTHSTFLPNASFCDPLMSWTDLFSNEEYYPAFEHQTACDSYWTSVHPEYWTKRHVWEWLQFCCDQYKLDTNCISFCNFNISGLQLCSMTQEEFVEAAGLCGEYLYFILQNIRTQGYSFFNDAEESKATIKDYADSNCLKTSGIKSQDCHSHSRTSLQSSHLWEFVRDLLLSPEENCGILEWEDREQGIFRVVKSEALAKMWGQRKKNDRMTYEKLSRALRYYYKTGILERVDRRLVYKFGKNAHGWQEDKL
The settings on record: protein: recombinant; tags: N-terminal GST; dsDNA, one strand shown. The gist of the method: as §1

The next assay concerns the target T12, ETV3 (Homo sapiens, UniProt P41162-2 1-143).
T12 sequence: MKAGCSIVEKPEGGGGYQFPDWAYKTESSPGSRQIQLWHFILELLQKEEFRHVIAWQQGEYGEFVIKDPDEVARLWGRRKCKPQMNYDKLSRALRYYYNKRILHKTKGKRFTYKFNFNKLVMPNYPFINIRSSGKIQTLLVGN
The settings on record: protein: recombinant; tags: N-terminal GST; dsDNA, one strand shown. The gist of the method:
as §1

The target of another assay is ETV6 (Homo sapiens, UniProt P41212 1-452). Particulars: protein: recombinant; tags: N-terminal GST; dsDNA, one strand shown. The gist of the method: as §1
ETV6, sequence (P41212 whole entry): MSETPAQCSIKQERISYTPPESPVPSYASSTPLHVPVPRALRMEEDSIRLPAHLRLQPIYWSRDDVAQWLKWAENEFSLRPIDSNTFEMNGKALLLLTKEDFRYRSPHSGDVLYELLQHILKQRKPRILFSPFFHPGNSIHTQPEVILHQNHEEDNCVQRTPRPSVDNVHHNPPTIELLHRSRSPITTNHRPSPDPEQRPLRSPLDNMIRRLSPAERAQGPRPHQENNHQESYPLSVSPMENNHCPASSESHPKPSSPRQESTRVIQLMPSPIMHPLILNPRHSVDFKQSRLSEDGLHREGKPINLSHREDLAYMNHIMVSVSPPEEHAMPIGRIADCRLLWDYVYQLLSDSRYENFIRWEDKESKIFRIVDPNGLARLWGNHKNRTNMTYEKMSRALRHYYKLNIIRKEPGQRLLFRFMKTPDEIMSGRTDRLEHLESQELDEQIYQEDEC

CRX, sequence (O43186 whole entry): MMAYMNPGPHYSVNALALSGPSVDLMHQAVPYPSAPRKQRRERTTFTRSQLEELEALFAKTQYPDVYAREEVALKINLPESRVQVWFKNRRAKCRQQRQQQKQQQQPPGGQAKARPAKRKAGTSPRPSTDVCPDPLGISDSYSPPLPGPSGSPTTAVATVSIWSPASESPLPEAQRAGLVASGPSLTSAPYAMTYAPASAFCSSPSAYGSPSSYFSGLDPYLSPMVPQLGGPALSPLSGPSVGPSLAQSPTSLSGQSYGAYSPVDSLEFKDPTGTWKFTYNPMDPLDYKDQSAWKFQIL
ETV5, sequence (P41161 whole entry): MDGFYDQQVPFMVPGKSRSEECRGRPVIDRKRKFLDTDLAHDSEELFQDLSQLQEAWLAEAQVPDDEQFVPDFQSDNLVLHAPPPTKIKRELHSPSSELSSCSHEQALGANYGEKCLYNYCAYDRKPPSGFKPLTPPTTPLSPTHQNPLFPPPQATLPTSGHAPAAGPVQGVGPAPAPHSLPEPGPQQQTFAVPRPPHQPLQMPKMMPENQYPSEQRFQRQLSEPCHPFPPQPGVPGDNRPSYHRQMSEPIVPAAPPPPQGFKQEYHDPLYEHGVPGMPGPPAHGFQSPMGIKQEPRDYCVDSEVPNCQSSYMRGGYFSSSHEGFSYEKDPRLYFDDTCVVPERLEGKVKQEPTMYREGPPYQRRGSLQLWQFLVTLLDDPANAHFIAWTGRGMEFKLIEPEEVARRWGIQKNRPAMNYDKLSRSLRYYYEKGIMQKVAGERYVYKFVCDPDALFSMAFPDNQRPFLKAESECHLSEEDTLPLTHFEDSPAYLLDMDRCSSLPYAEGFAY
HSF1, sequence (Q00613 whole entry): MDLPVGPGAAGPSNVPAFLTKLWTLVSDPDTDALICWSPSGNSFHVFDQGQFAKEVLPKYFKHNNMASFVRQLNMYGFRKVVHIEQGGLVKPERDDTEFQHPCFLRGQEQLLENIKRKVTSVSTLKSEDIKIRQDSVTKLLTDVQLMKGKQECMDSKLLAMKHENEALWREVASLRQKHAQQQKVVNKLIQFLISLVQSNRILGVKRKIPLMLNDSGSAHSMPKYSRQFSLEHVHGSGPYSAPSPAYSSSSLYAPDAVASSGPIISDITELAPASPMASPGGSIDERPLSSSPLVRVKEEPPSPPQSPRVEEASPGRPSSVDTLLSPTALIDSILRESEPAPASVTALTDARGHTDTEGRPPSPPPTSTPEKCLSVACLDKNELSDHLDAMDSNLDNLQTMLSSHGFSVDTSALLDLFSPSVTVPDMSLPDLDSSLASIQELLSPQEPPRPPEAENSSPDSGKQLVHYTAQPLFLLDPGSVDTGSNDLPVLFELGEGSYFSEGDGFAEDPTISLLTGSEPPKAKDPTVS

In the case of TGATGG, the binding signal with FEV is 1.16 fold enrichment (6-mer frequency, TF over GST control); with ETV5 it was 1.34 fold enrichment (6-mer frequency, TF over GST control); in the assay with HSF1, 1.26 fold enrichment (6-mer frequency, TF over GST control); with SPIC, 1.51 fold enrichment (6-mer frequency, TF over GST control); with ELF4, 1.29 fold enrichment (6-mer frequency, TF over GST control); with ELK4, 1.33 fold enrichment (6-mer frequency, TF over GST control). Besides, the binding signal is 1.29 fold enrichment (6-mer frequency, TF over GST control) with ETV2; 1.32 fold enrichment (6-mer frequency, TF over GST control) with ELF3; 1.1 fold enrichment (6-mer frequency, TF over GST control) in the assay with CRX; 1.32 fold enrichment (6-mer frequency, TF over GST control) with ETV1; 1.27 fold enrichment (6-mer frequency, TF over GST control) with ERF; 1.16 fold enrichment (6-mer frequency, TF over GST control) with ETV3L. Further, the binding signal was 1.22 fold enrichment (6-mer frequency, TF over GST control) with ETS2; 1.09 fold enrichment (6-mer frequency, TF over GST control) with SPDEF; 1.24 fold enrichment (6-mer frequency, TF over GST control) with ETV7; 1.26 fold enrichment (6-mer frequency, TF over GST control) with ELF5; 1.2 fold enrichment (6-mer frequency, TF over GST control) with ETV3; 1.21 fold enrichment (6-mer frequency, TF over GST control) with ETV6.
